SENP8 block-1: inhibitors of human SENP8 protease. Q96LD8. recombinant SENP8, Nedd8 substrate fluorescence. inhibition, % at 20 µM. 360,000 compounds, 0.64% hits; in the data active means inhibition mostly above about 40%, no sharp cut-off; inactive means mostly below about 27%
SENP7 inh: blocks the human protease SENP7; AID 434973; Q9BQF6; recombinant SENP7, Z-RLRGG-aminoluciferin luminescence, 40 min; inhibition, % at 5 µM; 330,000 compounds, 1.5% hits;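 active means inhibition above about 50% at the single test dose, limit read from the data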;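 further: plate controls were DMSO with enzyme for no effect and no enzyme buffer wells for full effect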
Target sequence (Q9BQF6 706-1050 limits assumed): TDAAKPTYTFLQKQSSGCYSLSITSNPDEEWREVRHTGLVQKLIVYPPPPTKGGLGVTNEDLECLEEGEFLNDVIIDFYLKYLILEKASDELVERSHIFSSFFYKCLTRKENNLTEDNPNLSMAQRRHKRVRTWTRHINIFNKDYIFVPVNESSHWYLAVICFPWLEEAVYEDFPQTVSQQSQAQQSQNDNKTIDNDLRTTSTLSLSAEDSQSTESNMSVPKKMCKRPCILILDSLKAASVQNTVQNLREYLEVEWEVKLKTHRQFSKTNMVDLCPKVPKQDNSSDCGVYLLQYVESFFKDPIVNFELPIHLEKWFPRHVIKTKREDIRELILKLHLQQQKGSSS
SENP8 block-2: inhibitors of human SENP8 protease; purified SENP8, Z-RLRGG-aminoluciferin cleavage, luminescence; inhibition, % at 10 µM; 330,000 compounds, 1.2% hits; in the data active means inhibition above about 50%
HSP90 refold inh: blocks HSP90-mediated luciferase refolding in reticulocyte lysate. Rabbit reticulocyte lysate, luciferase refolding luminescence, 3 h. inhibition, % at 5.6 µM. 290,000 compounds, 0.91% hits. AID 1789;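 active means inhibition above the screen-wide mean plus 3 SD, computed separately per campaign, cut at about 16% in these data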;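 further: 0% = DMSO wells and 100% = 60 µM geldanamycin wells; inhibitors lower the luminescence because luciferase stays unfolded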
SENP6 block: inhibitors of human SENP6 protease; 330,000 compounds, 1.8% hits; Recombinant SENP6 catalytic domain, aminoluciferin luminescence; AID 2599; inhibition, % at 10 µM;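 active means inhibition above about 50% at the single tested dose, limit read from the data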;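 further: plate controls were DMSO wells with enzyme for no effect and DMSO wells lacking enzyme for full effect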
SENP8 conf-1: human SENP8 inhibition, confirmed; 6,200 compounds, 40% hits; inhibition, % at 12.5 µM; Recombinant SENP8, Z-RLRGG-aminoluciferin luminescence, 60 min; shares compounds with SENP7 inh;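 active means mean inhibition across replicates above about 50%, limit read from the data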
SENP6 conf: human SENP6 inhibition, confirmed; recombinant SENP6, Z-RLRGG-aminoluciferin luminescence; inhibition, % at 12.5 µM; 6,200 compounds, 58% hits; shares compounds with SENP7 inh
SENP7 confirm: human SENP7 inhibition, confirmed; shares compounds with SENP7 inh; inhibition, % at 12.5 µM; AID 488917; 6,200 compounds, 69% hits; recombinant SENP7, Z-RLRGG-aminoluciferin luminescence, 40 min
Casp3 SENP sel: caspase-3 inhibition (SENP selectivity assay); 6,200 compounds, 60% hits; purified caspase-3, Z-DEVD-aminoluciferin luminescence, 60 min; shares compounds with SENP7 inh; inhibition, % at 12.5 µM;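 active means mean inhibition above about 50%, limit read from the data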;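 further: plate controls were enzyme with DMSO for no effect and wells without caspase-3 for full effect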
Target sequence (P42574 28-227 limits assumed): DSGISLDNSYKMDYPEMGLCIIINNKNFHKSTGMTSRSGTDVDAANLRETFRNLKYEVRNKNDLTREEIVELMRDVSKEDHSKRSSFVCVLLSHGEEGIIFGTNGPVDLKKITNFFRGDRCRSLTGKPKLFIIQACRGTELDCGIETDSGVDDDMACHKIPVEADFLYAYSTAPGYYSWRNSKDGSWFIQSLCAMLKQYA
SENP luc ctr: interferes with luciferase luminescence in SENP counter-screen. AID 488919. Pre-incubated SENP8/Z-RLRGG-aminoluciferin, luciferase luminescence interference. inhibition, % at 12.5 µM. 6,200 compounds, 39% hits. shares compounds with SENP7 inh;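 active means mean inhibition above about 50% when retested at one dose, limit read from the data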;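 further: plate controls were DMSO wells with completed reaction for no effect and substrate without enzyme for full effect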
SENP8 conf-2: confirmation of human SENP8 protease inhibitors | shares compounds with SENP8 block-1 | purified SENP8, Nedd8-AMC/pro-Nedd8 cleavage fluorescence, 30 min | inhibition, % at 25 µM | 1,400 compounds, 15% hits; in the data active means inhibition mostly above about 39%, no sharp cut-off; inactive means mostly below about 34%
* = called active by the depositor; i = inactive; nt = not tested or not shown. An excerpt weighted towards active compounds, which were near 2.8% of everything screened.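 How the source made its calls, unless noted: active means mean inhibition above about 50% in the one-dose retest (limit read from the data); inactive means the rest.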

SMILES	SENP8 block-1	SENP7 inh	SENP8 block-2	HSP90 refold inh	SENP6 block	SENP8 conf-1	SENP6 conf	SENP7 confirm	Casp3 SENP sel	SENP luc ctr	others
O=C(NNc1cc(N2CCCC2)nc(N2CCCC2)n1)c1ccc([N+](=O)[O-])cc1	77*	92*	75*	-1	91*	18	61*	22	-1	-2	SENP8 conf-2=75*
Cc1cc(C)cc(N=Cc2ccc([N+](=O)[O-])s2)c1	75*	17	29	4	57*	14	41	9	-4	-3	SENP8 conf-2=83*
Cc1ccc(NC(=O)C2Oc3ccccc3OC2C)cc1 (stereo not given)	3	3	-7	3	-7	nt	nt	nt	nt	nt
COc1c(OC(C)=O)ccc(/C=C/c2ccc3cccc(OC)c3n2)c1[N+](=O)[O-]	12	-1	17	-1	29	nt	nt	nt	nt	nt
CC(=O)/C(N=Nc1ccc2c(c1)OCO2)=C(\C)O	8	83*	59*	-4	84*	-10	37	78*	74*	28
CC1(/[N+]([O-])=C/c2ccc(Cl)cc2Cl)CCCCC1=O (stereo not given)	46*	5	6	-1	19	nt	nt	nt	nt	nt	SENP8 conf-2=0
CCCc1cc(=O)oc2cc(C)cc(OCC(=O)NCC(O)c3ccccc3)c12 (stereo not given)	-243	-2	3	1	-2	nt	nt	nt	nt	nt
CN(C)c1ccc2nsnc2c1[N+](=O)[O-]	43*	-2	2	3	-13	nt	nt	nt	nt	nt	SENP8 conf-2=2
C/C(=N/OC(=O)c1ccc(C(F)(F)F)cc1)c1oc(C)nc1C	20	91*	72*	0	84*	78*	79*	97*	86*	57*
Cc1ccc2nc(NC(=O)COC(=O)c3ccco3)sc2c1	-7	20	15	-1	13	nt	nt	nt	nt	nt
CC(=O)c1sc(Nc2ccc3c(c2)OCO3)nc1C	-172	nt	nt	nt	nt	nt	nt	nt	nt	nt
CN(C)c1cc(N/N=C\c2ccccc2)nc(N(C)C)n1	51*	71*	34	4	76*	61*	76*	36	-3	1	SENP8 conf-2=69*
Cc1cccc(NC(=O)Nc2ccc(S(=O)(=O)Nc3onc(C)c3C)cc2)c1	17	49	83*	nt	77*	88*	85*	94*	87*	52*
CCOC(=O)c1sc(NC(=O)/C=C/c2c(F)cccc2Cl)nc1C	-332	2	3	2	4	nt	nt	nt	nt	nt
COC(=O)C1=CN(C(C)c2ccccc2)C=C(C(=O)OC)C1c1cc(OC)c(OC)c(OC)c1 (stereo not given)	-286	-9	2	-3	-7	nt	nt	nt	nt	nt
N/C(=N\OC(=O)COc1cc(Cl)c(Cl)cc1Cl)c1ccccn1	16	77*	58*	2	79*	12	55*	10	52*	12
Oc1ccc(-c2csc(NCc3ccco3)n2)cc1	5	-2	-8	-3	-17	nt	nt	nt	nt	nt
Cc1nnc(Sc2cc(NCCCO)c([N+](=O)[O-])c3nonc23)s1	75*	nt	nt	3	nt	nt	nt	nt	nt	nt	SENP8 conf-2=6
O=C(O)c1ccc(-c2noc(-c3ccccc3Cl)n2)cc1	9	88*	97*	nt	97*	99*	99*	103*	98*	98*
NC(=O)CC(NC(=O)c1ccccc1)c1ccc(NCc2ccc(F)c(F)c2)c([N+](=O)[O-])c1 (stereo not given)	23	-3	4	-1	-13	nt	nt	nt	nt	nt
COc1ccc(Nc2ccc(OC)cc2)cc1	96*	11	24	6	54*	-6	-10	7	10	11	SENP8 conf-2=14
O=C1C2C3c4ccccc4C(c4ccccc43)C2C(=O)N1c1nc(-c2ccccc2)cs1 (stereo not given)	29	4	6	0	-5	nt	nt	nt	nt	nt
O=C(Nc1nc2ccc(S(=O)(=O)N3CCCC3)cc2s1)c1ccccn1	-63	5	-9	2	-5	nt	nt	nt	nt	nt
C/C(=N\N=C(/N)c1nonc1N)c1ccc2c(c1)OCO2	43*	92*	82*	5	84*	88*	88*	100*	91*	28	SENP8 conf-2=15
Cc1cccc(C2CC(c3ccccc3)=NN2c2ccc(S(N)(=O)=O)cc2)c1 (stereo not given)	-336	nt	nt	nt	nt	nt	nt	nt	nt	nt
SMILES	SENP8 block-1	SENP7 inh	SENP8 block-2	HSP90 refold inh	SENP6 block	SENP8 conf-1	SENP6 conf	SENP7 confirm	Casp3 SENP sel	SENP luc ctr	others
COc1ccc(-c2coc3cc(O)ccc3c2=O)cc1	-297	2	14	nt	27	nt	nt	nt	nt	nt
O=C(CCc1ccccc1)c1c(O)cc(O)cc1O	48*	-7	52*	nt	63*	65*	60*	77*	19	67*	SENP8 conf-2=28
O=C1OC(Nc2cc(Br)cc3cccnc23)c2ccccc21 (stereo not given)	41*	92*	-4	17*	94*	16	63*	51*	16	13	SENP8 conf-2=-14
Nc1scc2c(C(=O)N/N=C/c3ccc(Cl)cc3)nn(-c3ccccc3)c(=O)c12	69*	9	25	16	50*	21	26	18	24	-3	SENP8 conf-2=86*
CCN1CCN(CCCN(Cc2ccco2)C(=S)Nc2ccc(Cl)c(C)c2)CC1	19	-4	-2	3	-3	nt	nt	nt	nt	nt
CC(C)CNC(=S)NNC(=O)c1csc2ccccc12	5	21	4	5	7	nt	nt	nt	nt	nt
Cc1ccccc1N1C(=O)Cc2ccccc2C1=O	88*	37	27	2	67*	17	57*	33	24	-4	SENP8 conf-2=37
O=C(NN=Cc1cc([N+](=O)[O-])ccc1O)c1cccc2ccccc12	-6	nt	nt	nt	nt	nt	nt	nt	nt	nt
C/C(=N\NC(=O)c1ccc(Cl)c(Cl)c1)c1ccc(Br)s1	19	3	1	-3	-6	nt	nt	nt	nt	nt
O=c1cc(-c2ccc3c(c2)OCCO3)oc2ccc(Cl)cc12	-398	91*	16	-3	36	23	26	43	41	11
CCCOc1ccc(C(=O)Nc2ccc3c(c2)OCO3)cc1	8	89*	71*	4	82*	14	73*	80*	84*	19

Source: PubChem BioAssay (several laboratories)
